Compounds with a hit are over-represented: about 6.6% of the library has one in this group of screens.
Gli-Sufu block – Gli-Sufu pathway antagonism | inhibition, % at 5 µM | Sufu-KO-LIGHT fibroblasts, Gli luciferase reporter luminescence | actives 0.74% (n = 340,000) | AID 588413;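 active = inhibition above about 55%, limit read from the data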;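 also: 0% = DMSO-treated cells and 100% = wells with medium but no cells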
Beta apoptosis – beta cell apoptosis inhibition; INS-1E cytokine-induced death, ATP luminescence, 48 h; percent of positive-control rescue, neutral wells zero; protection from apoptosis, % (no concentration beside the values); actives 0.8% (n = 300,000);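 active = Every replicate reaches about 75%, or at least half do and their mean reaches it too, limit read from the data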;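 also: 0% = cytokine-treated negative control wells and 100% = positive control rescue; higher means more ATP so stronger rescue from cytokine killing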
NR3A LBD binder – modulators (binders) of human NR3A ligand-binding domain | actives 2.5% (n = 340,000) | NR3A LBD differential scanning fluorimetry, Tm shift; 0% = protein alone, 100% = glycine-bound protein | AID 1259313 | Tm shift relative to glycine control, % at 25 µM;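 active = melting temperature shift of at least 10% of the positive control shift, at one fixed dose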
Mdm2 MdmX PPI – disrupts the human Mdm2-MdmX interaction; SaOS-2 split-luciferase Mdm2/MdmX complementation, luminescence; inhibition, % at 8 µM; actives 3% (n = 330,000); AID 485346;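 active = inhibition of at least 50% at 8 µM in the primary screen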
MPTP block – blocks calcium-induced mitochondrial swelling. inhibition, % at 10 µM. actives 1.4% (n = 360,000). AID 602449. isolated mouse mitochondria, Ca2+ swelling absorbance, 30 min;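 active = inhibition of 50% or more, scaled per plate between neutral and stimulator controls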;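 also: 0% = DMSO wells given calcium and 100% = 1 mM EGTA wells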
CSC inhib – cancer stem cell inhibition | actives 1.1% (n = 300,000) | cancer stem cell-like cells viability, luminescence | AID 2717 | inhibition, % at 7.5 µM; in the data active = inhibition above about 75%; tested in HMLE shEcad cells
Gli antag conf – Gli-SUFU antagonism confirmation, single concentration; actives 40% (n = 2,500); shares compounds with Gli-Sufu block; Sufu-KO-LIGHT cells, Gli luciferase reporter, luminescence; AID 602428; inhibition, % at 5 µM;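 active = mean inhibition at 5 µM reaching about 45%, limit read from the data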;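 also: plate controls were DMSO-treated cells for no effect and wells lacking cells for full effect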
Gli cytotox – counter-screen for Gli-SUFU antagonists: cytotoxicity; shares compounds with Gli-Sufu block; actives 32% (n = 2,500); cytotoxicity, % at 5 µM; Sufu-KO-LIGHT cells cytotoxicity, ATP luminescence; AID 651994;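 active = mean cytotoxicity at 5 µM above about 25%, limit read from the data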;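 also: cells exposed to compound overnight for roughly 16 to 18 hours; plate controls were DMSO wells with cells for no effect and medium without cells for full effect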
Wnt3a cs – Wnt3a reporter inhibition counter-screen | shares compounds with Gli-Sufu block | Wnt-LIGHT cells, Wnt3a-driven luciferase reporter, luminescence | inhibition, % at 6.25 µM | actives 20% (n = 2,500) | AID 651995;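 active = mean inhibition above about 25%, limit read from the data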
An asterisk follows results filed as active; / = no result shown.

SMILES	Gli-Sufu block	Beta apoptosis	NR3A LBD binder	Mdm2 MdmX PPI	MPTP block	CSC inhib	Gli antag conf	Gli cytotox	Wnt3a cs
Cc1ccc(C(=O)COC(=O)CCNS(=O)(=O)c2ccccc2F)cc1	-1	-10	-1	-3	-1	0	/	/	/
COc1ccc(-c2c[n+](CC(=O)c3ccccc3)c3n2CCCCC3)cc1	50	12	0	21	-2	13	55*	25	-13
Cc1csc(NC(=O)c2cc3c(s2)CCC3)n1	62*	8	-3	-115	0	30	-62	12	-1
CCCCSc1nc2sc3c(c2c(=O)n1-c1ccc(C)cc1)CCN(C)C3	50	134*	-6	32	-2	-2	49*	21	-10
COc1ccccc1NC(=O)CNC(=O)Cn1cnc2sc(C)c(C)c2c1=O	-15	1	0	29	-1	5	/	/	/
Cc1cc(C)c2nc(SCc3ccc([N+](=O)[O-])cc3)nc(C)c2c1	4	-9	2	26	5	0	/	/	/
Cc1cc(-c2ccccc2)cc(-c2ccccc2)[n+]1C	65*	10	-1	16	3	-10	70*	27*	20
Cc1nn(-c2ccccc2)c2c1C(c1ccc([N+](=O)[O-])cc1)N1C(=N2)C(=O)Nc2ccccc21 (centres undefined)	3	20	-1	22	0	8	/	/	/
CC(=O)Nc1ccc(NC(=O)CSc2nnc(N)n2-c2ccccc2)cc1	-23	/	-3	/	1	/	/	/	/
Cc1cccc(NC(=O)c2c(O)c3ccccc3[nH]c2=O)c1	-100	-9	2	-8	1	-4	/	/	/
Cc1oc(/N=C/c2ccc(Cl)cc2)c(C#N)c1C	71*	-1	2	-11	-2	/	5	6	-14
Cc1cccc(N(Cc2ccccc2)C(=O)CCl)c1	77*	/	-1	/	-2	/	29	28*	-9
CC1(C)C2CCC1(C)C(OCC[N+](C)(C)CC(=O)OC1CCCCC1)C2 (centres undefined)	79*	47	-1	40	4	25	75*	32*	22
COc1ccc(S(=O)(=O)NCCc2nnc3ccc(SCc4cccnc4)nn23)cc1	-2	-3	-2	-3	2	/	/	/	/
CCOC(=O)N1CCN(CC(=O)c2ccc3c(c2)CCN3C(C)=O)CC1	-8	5	2	10	-2	-14	/	/	/
COc1ccc(C2CC(c3ccccc3)Nc3nc(NS(C)(=O)=O)nn32)cc1 (centres undefined)	-11	-11	0	4	0	-5	/	/	/
COc1ccc(OC)c(/C=C2\SC(N3CCCC(C)C3)=NC2=O)c1 (centres undefined)	64*	-6	-2	19	1	-5	14	12	-22
COC(=O)Cc1[nH]nc2c1C(c1ccc(O)c(OC)c1)C(C#N)=C(N)O2 (centres undefined)	-3	1	-1	12	3	-20	/	/	/
CCOc1ccccc1CN1CCNC(=O)C1CC(=O)NCc1cc(C)n(C)n1 (centres undefined)	-9	-3	-1	-3	-1	-4	/	/	/
CCN1CCN(c2ccc(S(=O)(=O)N3CCCCC3)cc2NC(=O)/C=C/c2ccc(OC)c(OC)c2)CC1	16	3	3	28	2	12	/	/	/
COc1cccc(NC(=O)C2(C)CCN2C(=O)Cc2ccc(C(C)C)cc2)c1 (centres undefined)	/	/	/	/	0	/	/	/	/
Cc1ccc(-c2c[n+]3c(n2-c2ccccc2)SCC3)cc1	84*	106*	0	32	5	6	83*	23	38*
Cc1cnc(NC(=O)CCNC(=O)c2ccccc2Cl)s1	-18	-5	-2	-3	0	-20	/	/	/
CCOc1ccccc1N1CCN(C(=O)CNC(=O)c2ccc(OC)c(OC)c2)CC1	71*	-2	-7	13	2	6	10	9	-27
CN(Cc1nccs1)C(=O)c1cc(COc2cccc3cnccc23)on1	58*	32	0	46	41	-7	42	20	0
